# Measurements published in PubChem BioAssay AID1159580 (chemical genetic matrix, 2015).
# Several values for one entry are separate records, joined by “and”; a condition that tells them apart may be missing. Equal entries are not always repeated. The campaign covered roughly 5,500 compounds. About 2,000 (36%) were called active. Roughly 18% stayed inconclusive and do not appear here. Some of the results follow. A number with no mark means an inactive call. No stated cut-off is given here; in the data, active means normalized growth mostly below about 0.91 (no sharp cut-off); inconclusive means no clear call, values can overlap the other calls; inactive means mostly above about 0.92.
# Assay: chemical genetic growth profiling, strain panel (AID 1159580);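 further: tested at 20 µM; growth read once vehicle control cultures reached saturation at 30 °C; 1 = growth at the plate median or of vehicle wells; lower values mean less growth of the strain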
# Conditions: S. cerevisiae deletion strains, growth OD
smiles,measurement,setting,value
CC(COc1ccccc1)N(CCCl)Cc1ccccc1 (stereo not given),normalized growth,"locus YAL013W, strain DEP1, active compounds read low",1.01
same,normalized growth,"locus YAL021C, strain ccr4, active compounds read low",0.96
same,normalized growth,"locus YAL026C, strain drs2, active compounds read low",0.936
same,normalized growth,"locus YAL030W, strain snc1, active compounds read low",0.974
same,normalized growth,"locus YAL040C, strain CLN3, active compounds read low",1.09
same,normalized growth,"locus YBL061C, strain skt5, active compounds read low",0.978
same,normalized growth,"locus YBR009C, strain hhf1, active compounds read low",0.99
same,normalized growth,"locus YBR021W, strain FUR4, active compounds read low",1.02
same,normalized growth,"locus YBR023C, strain chs3, active compounds read low",0.97
same,normalized growth,"locus YBR171W, strain sec66, active compounds read low",0.984
same,normalized growth,"locus YBR229C, strain ROT2, active compounds read low",1
same,normalized growth,"locus YBR231C, strain swc5, active compounds read low",1.01
same,normalized growth,"locus YBR279W, strain paf1, active compounds read low",0.961
same,normalized growth,"locus YCL011C, strain gbp2, active compounds read low",0.895 (active)
same,normalized growth,"locus YCL016C, strain dcc1, active compounds read low",0.947
same,normalized growth,"locus YCL029C, strain bik1, active compounds read low",1.03
same,normalized growth,"locus YCL061C, strain MRC1 (second series), active compounds read low",0.956
same,normalized growth,"locus YCL061C, strain MRC1, active compounds read low",0.964
same,normalized growth,"locus YCL069W, strain vba3, active compounds read low",0.995
same,normalized growth,"locus YCR088W, strain abp1, active compounds read low",0.986
same,normalized growth,"locus YDL005C, strain med2, active compounds read low",0.972
same,normalized growth,"locus YDL035C, strain GPR1, active compounds read low",0.997
same,normalized growth,"locus YDL040C, strain nat1, active compounds read low",0.983
same,normalized growth,"locus YDL074C, strain BRE1, active compounds read low",1.02
same,normalized growth,"locus YDL101C, strain DUN1, active compounds read low",1.01
same,normalized growth,"locus YDL134C, strain PPH21, active compounds read low",1.01
same,normalized growth,"locus YDL185W, strain tfp1, active compounds read low",1.01
same,normalized growth,"locus YDL192W, strain arf1, active compounds read low",1.01
same,normalized growth,"locus YDR001C, strain nth1, active compounds read low",0.985
same,normalized growth,"locus YDR069C, strain doa4, active compounds read low",0.965
same,normalized growth,"locus YDR101C, strain arx1, active compounds read low",1.01
same,normalized growth,"locus YDR137W, strain rgp1, active compounds read low",0.853
same,normalized growth,"locus YDR150W, strain NUM1, active compounds read low",1.01 and 0.963
same,normalized growth,"locus YDR159W, strain sac3, active compounds read low",0.978
same,normalized growth,"locus YDR162C, strain NBP2, active compounds read low",0.998
same,normalized growth,"locus YDR195W, strain ref2",1.03
same,normalized growth,"locus YDR297W, strain sur2, active compounds read low",0.995
same,normalized growth,"locus YDR318W, strain mcm21, active compounds read low",1.01
same,normalized growth,"locus YDR334W, strain swr1, active compounds read low",0.969
same,normalized growth,"locus YDR335W, strain msn5, active compounds read low",0.974
same,normalized growth,"locus YDR363W, strain ESC2, active compounds read low",0.905
same,normalized growth,"locus YDR388W, active compounds read low",1.02
same,normalized growth,"locus YDR392W, strain spt3, active compounds read low",0.742
same,normalized growth,"locus YDR502C, strain sam2, active compounds read low",0.999
same,normalized growth,"locus YEL003W, strain gim4, active compounds read low",0.991
same,normalized growth,"locus YEL037C, strain rad23, active compounds read low",0.978
same,normalized growth,"locus YEL061C, strain CIN8 (second series), active compounds read low",0.971
same,normalized growth,"locus YEL061C, strain CIN8, active compounds read low",1.01
same,normalized growth,"locus YER002W, strain NOP16, active compounds read low",1.02
same,normalized growth,"locus YER015W, strain faa2, active compounds read low",0.993
same,normalized growth,"locus YER016W, strain bim1, active compounds read low",0.983
same,normalized growth,"locus YER110C, active compounds read low",1.01
same,normalized growth,"locus YER111C, strain swi4, active compounds read low",0.995
same,normalized growth,"locus YER155C, strain BEM2 (second series), active compounds read low",0.994
same,normalized growth,"locus YER155C, strain BEM2, active compounds read low",1.01
same,normalized growth,"locus YER167W, strain BCK2, active compounds read low",0.991
same,normalized growth,"locus YFR010W, strain ubp6, active compounds read low",0.986
same,normalized growth,"locus YGL078C, strain dbp3, active compounds read low",1.01
same,normalized growth,"locus YGL086W, strain mad1, active compounds read low",0.986
same,normalized growth,"locus YGL167C, strain pmr1, active compounds read low",1
same,normalized growth,"locus YGL173C, strain kem1, active compounds read low",1.01
same,normalized growth,"locus YGL227W, strain vid30, active compounds read low",0.973
same,normalized growth,"locus YGL240W, strain doc1, active compounds read low",1
same,normalized growth,"locus YGL248W, strain PDE1, active compounds read low",1.01
same,normalized growth,"locus YGL253W, strain hxk2, active compounds read low",0.921
same,normalized growth,"locus YGR078C, strain PAC10, active compounds read low",1.01
same,normalized growth,"locus YGR135W, strain pre9, active compounds read low",1.01
same,normalized growth,"locus YGR229C, strain SMI1, active compounds read low",0.999
same,normalized growth,"locus YGR252W, strain gcn5, active compounds read low",0.957
same,normalized growth,"locus YHR013C, strain ard1, active compounds read low",0.924
same,normalized growth,"locus YHR027C, strain rpn1, active compounds read low",0.991
same,normalized growth,"locus YHR030C, strain SLT2, active compounds read low",1.01 and 0.986
same,normalized growth,"locus YHR079C, strain IRE1 (second series), active compounds read low",1.02
same,normalized growth,"locus YHR079C, strain IRE1, active compounds read low",0.964
same,normalized growth,"locus YHR094C, strain hxt1, active compounds read low",1.02
same,normalized growth,"locus YHR129C, strain ARP1, active compounds read low",1.01
same,normalized growth,"locus YHR142W, strain chs7, active compounds read low",0.938
same,normalized growth,"locus YHR200W, strain rpn10, active compounds read low",1.01
same,normalized growth,"locus YIL066C, strain RNR3, active compounds read low",1.01
same,normalized growth,"locus YIL073C, strain SPO22, active compounds read low",1.05
same,normalized growth,"locus YIL125W, strain kgd1, active compounds read low",1.01
same,normalized growth,"locus YIR030C, strain dcg1, active compounds read low",1.02
same,normalized growth,"locus YJL092W, strain hpr5, active compounds read low",0.963
same,normalized growth,"locus YJL095W, strain BCK1 (second series), active compounds read low",0.958
same,normalized growth,"locus YJL095W, strain BCK1, active compounds read low",1 and 0.997
same,normalized growth,"locus YJL115W, strain asf1, active compounds read low",0.947
same,normalized growth,"locus YJL129C, strain trk1, active compounds read low",0.956
same,normalized growth,"locus YJL134W, strain LCB3, active compounds read low",1
same,normalized growth,"locus YJL154C, strain vps35, active compounds read low",0.982
same,normalized growth,"locus YJL164C, strain tpk1, active compounds read low",0.961
same,normalized growth,"locus YJL166W, strain qcr8, active compounds read low",0.974
same,normalized growth,"locus YJL168C, strain set2, active compounds read low",1.01
same,normalized growth,"locus YJL187C, strain SWE1 (second series), active compounds read low",1.03
same,normalized growth,"locus YJR043C, strain POL32, active compounds read low",1.02
same,normalized growth,"locus YJR066W, strain TOR1, active compounds read low",0.925
